Screening data: PubChem, National Center for Advancing Translational Sciences (NCATS)
Pf growth 96h = P. falciparum growth inhibition at 96 hours. P. falciparum luciferase reporter growth, 96 h. Potency, µM (top dose mostly 28.7 µM), actives largely listed as inhibitors. 320,000 tested, 6.9% active. AID 504834; active = well fitted inhibition curve with a large enough effect; inconclusive = small, poorly fitted or top-dose-only effect, or another doubt; inactive = no such curve, though single readings can be large or run the other way
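Infected RBCs, 2% Hct / 0.05% parasitemia final; luciferase-reporter P. falciparum; cpd 96 h, 37 C, 5% CO2; luciferase detection reagent; luminescence.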
SARS PLP yeast = inhibitors of SARS-CoV papain-like protease in yeast. S. cerevisiae expressing SARS-CoV PLpro, growth rescue. Potency, µM (series often up to 32.9 µM), actives largely listed as activators. 330,000 tested, 0.19% active; note: nearly all actives have a fitted effect of over 55% in size
Pf growth 48h = P. falciparum growth inhibition at 48 hours (one generation). P. falciparum luciferase growth in erythrocytes, 48 h. Potency, µM (top dose mostly 28.7 µM), usual class: inhibitors. 310,000 tested, 5.9% active; active = well fitted inhibition curve with a large enough effect; inconclusive = small, poorly fitted or top-dose-only effect, or another doubt; inactive = no such curve, though single readings can be large or run the other way
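Cell-based growth assay: transgenic P. falciparum expressing firefly luciferase, cultured in red cells within RPMI 1640 containing 0.5% w/v Albumax, 24 mM bicarbonate and gentamycin. A drop in luciferase activity indicates inhibition.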
RE007 growth inh = less growth of the S. pombe RE007 Vpr strain. S. pombe RE007 Vpr strain, BacTiter-Glo ATP luminescence, 24 h. Potency, µM (doses to about 92.2 µM), most hits filed as inhibitors. 360,000 tested, 0.21% active. AID 651644; active = well fitted falling curve with a large enough effect; inconclusive = small, poorly fitted or top-dose-only effect; inactive = no such curve, though single readings can be large or run the other way; note: nearly all actives have a fitted effect of over 50% in size
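Fission yeast strain RE007, carrying one chromosomally integrated HIV-1 vpr copy, was seeded at OD 0.01 in PMG+AL medium with 23 nL pinned compound. After 24 h at 30 °C and 99% humidity, viability was read by BacTiter-Glo luminescence.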
NS1 function inh = inhibitors of influenza NS1 protein function; Potency, µM (highest dose often 46.1 µM); 270,000 tested, 0.4% active; note: actives are rising curves; nearly all actives have a fitted effect of over 50% in size
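Growth recovery, yeast-based: influenza A NS1 expressed in S. cerevisiae causes slow growth, and suppressors are detected by OD600. The parent strain without NS1 is used as positive control.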
Numbers stand for hits; 0 = inactive; ? = inconclusive; - = no result given; [ ] = remark or other dose. Rows were chosen to be rich in hits. Some 9.5% of all compounds tested hit in one or more screens of this group. Unless noted, calls come from the whole dose curve.

SMILES | Pf growth 96h | SARS PLP yeast | Pf growth 48h | RE007 growth inh | NS1 function inh
O=C(Oc1ccccc1Cl)c1ccccc1 | - | - | - | 0 | -
COCCNC(=O)C1(C)CCCN(C(=O)Cc2ccc3ccccc3c2)C1 (stereo not given) | - | - | - | 0 | -
CCCN(CC(=O)Nc1ccccc1OC)C(=O)c1cc2ccccc2o1 | ? | 0 | 0 | 0 | 0
Cc1c(CCO)c(=O)[nH]n1S(=O)(=O)c1ccccc1 | 0 | 0 | 3.3µM | 0 | 0
CSCCC(NC(=O)c1ccco1)C(=O)Nc1ccc(C)c(S(=O)(=O)N2CCOCC2)c1 (stereo not given) | 0 | 0 | ? | 0 | -
CC(C)c1ccc2oc(=O)cc(CN3CCN(c4ccccc4)CC3)c2c1 | ? | 0 | 13.1µM | 0 | 0
CCCCc1nc(NCCNC(=O)c2ccco2)c(C#N)c2c1CSC(C)(C)C2 | - | 0 | 8.28µM | 0 | 0
CN(CC1COc2ccccc2O1)C(=O)c1ccc(Cl)c(S(=O)(=O)N2CCCCCC2)c1 (stereo not given) | ? | 0 | ? | 0 | -
CNC(=O)c1cc2cc(OC)ccc2n1CCN(Cc1ccccc1)Cc1ccccc1 | - | 0 | ? | 0 | 0
CCN(CC(=O)Nc1ccc(NC(C)=O)cc1)C(=O)c1oc2c(ccc3ccccc32)c1C | 12µM | 0 | ? | 0 | -
O=C(NCc1ccc(F)cc1)N1CCc2ccccc2C1 | 0 | 0 | 0 | 0 | 0
O=C(Nc1ccc(N2CCCC(O)C2)cc1)c1snc2c(=O)[nH]cnc12 (stereo not given) | 0 | 0 | - | 0 | 0
COCCn1c(N)c(N(Cc2ccccc2)C(=O)c2oc3ccccc3c2C)c(=O)[nH]c1=O | ? | 0 | ? | 0 | -
Nc1ccc(C(=O)N/N=C\c2cc(N=Nc3cccc4ccccc34)ccc2O)cc1 | 0 | 0 | 2.9µM | 0 | 0
C#CCOCCOCCOCCNc1nc(N2CCN(C(=O)[C@H](C)n3cc(CCC(=O)O)nn3)CC2)nc(N2CCN(C(=O)[C@H](CCCCN)n3cc(CCCC)nn3)CC2)n1 | - | - | - | 0 | -
COc1ccc(OC)c(NC(=O)CSc2ncnc3c2cnn3-c2ccccc2Cl)c1 | 0 | 0 | 10.4µM | 0 | 0
CCO[C@@H]1OC(C(=O)N2CCN(Cc3ccccc3)CC2)=C[C@H](c2ccccc2)[C@H]1CCCO | ? | 0 | ? | 0 | 0
CCOC(=O)CCn1c(=S)n(CCC(=O)OCC)c2ccccc21 | 0 | 0 | 3.7µM | 0 | 0
COc1ccc(OC)c(NS(=O)(=O)c2ccc3c(c2)n(C)c(=O)n3C)c1 | - | 0 | 0 | 0 | 0
Fc1ccc(/C=N/NC(=S)Nc2ccc(Cl)cc2Cl)cc1 | 2.1µM | 0 | 0 | 0 | 0
O=C(NC(NC(=S)Nc1ccc(Cl)cc1Cl)C(Cl)(Cl)Cl)c1cccc([N+](=O)[O-])c1 (stereo not given) | ? | 0 | 1.65µM | 0 | 0
CC(C)CN1CCN(CC#Cc2ccccc2)CC1CCO (stereo not given) | 11.7µM | 0 | 0 | 0 | 0
O=[N+]([O-])c1cnc(Sc2ccncn2)s1 | 0 | 0 | 0 | 1µM | 0
COCCCn1c(=O)c2ccccc2n(CC(=O)N2CCCc3ccccc32)c1=O | 0 | 0 | ? | 0 | 0
N#Cc1ccc(COC(=O)CCc2c[nH]c3ccccc23)cc1 | 0 | 0 | 0 | 0 | 0
SMILES | Pf growth 96h | SARS PLP yeast | Pf growth 48h | RE007 growth inh | NS1 function inh
O=c1[nH]c(=O)n(Cc2ccccc2)c2c1CCC2 | - | 0 | 0 | 0 | 0
NC(=O)N/N=C/c1c(Sc2nnnn2-c2ccccc2)nc2ccccn2c1=O | ? | 0 | 4.7µM | 0 | 0
CCNC(=O)C1(C)CCN(C(=O)c2ccccc2C(F)(F)F)C1 (stereo not given) | - | - | - | 0 | -
Cc1cc2[nH]c3c(c[n+](C)c4ccccc34)c2cc1C | ? | 0 | 0.47µM | 0 | 0
CC(C)Sc1nc2c(c(=O)n(C)c(=O)n2C)n1C | 0 | 0 | 0 | 0 | 0
OCCCNCc1ccc(N(c2ccccc2)c2ccccc2)cc1 | 2.3µM | 0 | ? | 0 | 0
CC(=O)n1cc([C@H]2C=C(C(N)=O)O[C@@H](OCc3ccc(CO)cc3)C2)c2ccccc21 | - | - | - | 0 | -
Cc1ccc(N=Cc2c(O)n(-c3ccc4c(c3)OCO4)c(=O)c3ccccc23)cc1 | 8.3µM | 0 | - | 0 | 0
Cc1cc(C)nc(N2CCCC(C(=O)Nc3nnc(C(C)(C)C)s3)C2)n1 (stereo not given) | 0 | 0 | 0 | 0 | 0
O=S(=O)(Nc1ccccc1)c1ccc(S(=O)(=O)N2CCCC2)cc1 | ? | 0 | ? | 0 | -
Cc1ccc(S(=O)(=O)NCCN=Cc2ccc(N(C)C)cc2)cc1 | 7.38µM | 0 | 0 | 0 | 0
CCN1C[C@@H]2[C@@H]3C(=O)N(Cc4ccccc4)C(=O)[C@@H]3[C@](CC)(C(=O)OC)N2C1=NC | - | 0 | - | 0 | -
CO/N=C(/C(=O)N[C@@H]1C(=O)N2C(C(=O)O)=CCS[C@H]12)c1csc(N)n1 | 0 | - | 0 | - | -
O=C(Cc1ccc(F)cc1)OCN1C(=O)c2ccccc2C1=O | 14.7µM | 0 | ? | 0 | 0
Cc1cc(N2CCN(C)CC2)nc2ccc(NC(=S)N3CCC4(CC3)OCCO4)cc12 | 11.7µM | 0 | 4.15µM | 0 | 0
CCCN(CC(=O)Nc1ccccc1C)C(=O)COC(=O)c1cnc(C)cn1 | - | - | - | 0 | -
CN(C)CCCNC(=O)c1cc(Br)ccc1Cl | 9.3µM | 0 | - | 0 | 0
COc1cc(SC)ccc1C(=O)Nc1ncc(Cl)cc1Cl | 0 | 0 | 0 | 0 | -
COc1ccc(-c2cc(=O)[nH]c(=S)[nH]2)cc1 | ? | 0 | 0 | 0 | 0
N=c1n(CC(=O)c2ccc([N+](=O)[O-])cc2)c2ccccc2n1Cc1ccccc1 | ? | 0 | 8.3µM | 0 | 0
Cc1ccc2c(c1)N(CC(=O)N1CCCC1)C(=O)C(C)O2 (stereo not given) | ? | 0 | ? | 0 | 0
O=C(CCc1nnc(COc2ccccc2)o1)NCc1ccc(Cl)s1 | 15µM | 0 | 0 | 0 | 0
Cc1cc(N2CCCC2)nc2ccc(NC(=S)NCCCOC(C)C)cc12 | ? | 0 | ? | 0 | -
CC1(C)Cc2c(c(N3CCCC3)nc3sc4c(N5CCN(CCO)CC5)ncnc4c23)CO1 | 0 | 0 | 8.3µM | 0 | 0
CCO[C@@H]1OC(C(=O)N2CCCCCCC2)=C[C@H](c2cn(C(C)=O)c3ccccc23)[C@H]1CCCO | 10µM | 0 | ? | 0 | 0
CN(C)CCCN(C(=O)c1ccc(S(=O)(=O)N2CCc3ccccc3C2)cc1)c1nc2ccc(F)cc2s1 | ? | 0 | 13µM | 0 | 0
Cc1ccc(NC(=O)C2(c3ccc([N+](=O)[O-])cc3)CCCC2)cc1 | 0 | 0 | 2.6µM | 0 | 0
C[C@H](CO)N1C[C@H](C)[C@@H](CN(C)C(=O)Nc2ccc(F)cc2)Oc2ncc(-c3ccc(F)cc3)cc2C1=O | - | - | - | 0 | -
COc1ccc(OC)c(C(=O)CSc2nc3c(c(=O)n(C)c(=O)n3C)n2C(C)C)c1 | 14.7µM | 0 | 0 | 0 | 0
C[Si](C)(c1ccc(C(=O)O)cc1)c1ccc(C(=O)O)cc1 | - | - | - | - | 0
